Bioassay records from PubChem.
IL-1B inflam inh = inhibitors of inflammasome signaling (IL-1 beta secretion); AID 743279; 4.7% of 360,000 active; THP-1 LPS/ATP IL-1B secretion, AlphaLISA, 16 h; hits give low values; activity change, % at 57.5 µM; in the data active = activity change below about -50%; inconclusive = mostly about -30% to -49%; note: % is set by controls: 0 for no effect and ±100 for the full control effect
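THP-1 cells pretreated 1 hr with compounds (up to 57.5 uM final), then stimulated with LPS (250 ng/mL final) plus ATP (1.25 mM final); secreted IL-1B measured by AlphaLISA after 16 hr, decreased signal indicating inhibition.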
TDP1 cell noCPT = qHTS for Inhibitors of human tyrosyl-DNA phosphodiesterase 1 (TDP1): qHTS in cells in absence of CPT; DT40 Tdp1-/- hTDP1 cells, no CPT, ATP luminescence, 48 h; Potency, µM (titrated, usually from 46.2 µM), inactives show top-dose activity change, negative = growth inhibition, most hits filed as inhibitors; 15% of 420,000 active; AID 686978, 2013; note: potency is the fitted concentration of half-maximal effect; % is set by controls: 0 for no effect and ±100 for the full control effect; nearly all actives have a fitted effect of over 55% in size
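Seeded 400 DT40-hTDP1 cells/well (vehicle DMSO, no 20 nM CPT); pinned compounds; ≥48 hr at 37 °C; CellTiter-Glo luminescence as viability measure.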
TGFb inhibitor = TGF-b pathway inhibition; HepG2 CAGA-GFP TGF-b/SMAD3 reporter, GFP fluorescence, 18 h; TGF-beta stimulated, 500 pg/mL final; Potency, µM (series often up to 46.1 µM), for inactives: top-dose activity, negative = inhibition, most hits filed as inhibitors; 1.2% of 410,000 active; AID 588855; note: potency is the fitted concentration of half-maximal effect; % is set by controls: 0 for no effect and ±100 for the full control effect; nearly all actives have a fitted effect of over 65% in size
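Inhibition of TGF-beta-driven CAGA-GFP reporter expression in HEPG2 cells is measured by cellular GFP fluorescence after 18 h stimulation with 500 pg/mL recombinant TGF-beta in 1% FBS medium at 37 degrees C.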
TDP1 cell CPT = DT40-hTDP1 cell growth loss with CPT; chicken DT40 Tdp1-/-;hTDP1 cells + 20 nM CPT, ATP luminescence, 48 h; Potency, µM (top dose mostly 46.2 µM), for inactives: at the top dose activity change, negative = growth inhibition, actives largely listed as inhibitors; 12% of 420,000 active; AID 686979; note: potency is the fitted concentration of half-maximal effect; % is set by controls: 0 for no effect and ±100 for the full control effect; nearly all actives have a fitted effect of over 55% in size
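Chicken DT40 Tdp1-/- cells complemented with human TDP1, 400 cells/well, exposed to compounds plus 20 nM camptothecin for at least 48 h at 37 C; viability read as ATP content by CellTiter-Glo luminescence.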
S-ASM inh = blocks human secretory acid sphingomyelinase. placental ASM, HMU-PC fluorogenic substrate, 60 min. Potency, µM (series often up to 57.5 µM), for inactives: at the highest dose activity change, negative = inhibition, most hits filed as inhibitors. 0.006% of 340,000 active. AID 504937; note: potency is the fitted concentration of half-maximal effect
Target sequence (P17405 47-631 limits assumed): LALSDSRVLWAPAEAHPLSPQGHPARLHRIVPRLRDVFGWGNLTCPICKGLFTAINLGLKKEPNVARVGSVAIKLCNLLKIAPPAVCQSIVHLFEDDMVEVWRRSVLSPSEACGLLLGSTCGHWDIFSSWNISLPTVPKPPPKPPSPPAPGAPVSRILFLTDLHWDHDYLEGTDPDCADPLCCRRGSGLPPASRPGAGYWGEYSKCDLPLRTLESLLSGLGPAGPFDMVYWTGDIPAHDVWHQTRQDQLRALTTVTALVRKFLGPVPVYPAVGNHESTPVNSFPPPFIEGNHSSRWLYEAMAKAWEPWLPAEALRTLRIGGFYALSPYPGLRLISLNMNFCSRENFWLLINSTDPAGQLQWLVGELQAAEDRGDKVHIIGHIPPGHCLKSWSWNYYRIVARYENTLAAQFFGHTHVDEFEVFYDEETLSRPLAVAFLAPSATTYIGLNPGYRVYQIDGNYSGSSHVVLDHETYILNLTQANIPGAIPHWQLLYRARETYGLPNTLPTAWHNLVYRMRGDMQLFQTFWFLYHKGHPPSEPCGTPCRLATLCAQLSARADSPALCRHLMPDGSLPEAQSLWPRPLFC
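Human placenta-derived ASM enzyme was preincubated with compound for 10 minutes at room temperature, then given fluorogenic substrate HMU-PC0 (9 uM final) for 60 minutes at 37 °C; a pH 10 stop preceded fluorescence reading at Ex 386/Em 447 nm.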
HepG2 tox = counter-screen for TGF-b inhibitors: cytotoxicity in HepG2 cells; HepG2 CAGA-GFP viability, ATP luminescence, 18 h; Potency, µM (highest dose often 46.1 µM), for the others: at the highest dose activity change, negative = cytotoxicity, usual class: cytotoxic; 0.76% of 410,000 active; note: potency is the fitted concentration of half-maximal effect
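CellTiter-Glo luminescence gave cytotoxicity after 18 hours at 37 degrees C. The cells were HepG2 CAGA-GFP in 1% FBS DMEM, stimulated with 500 pg/mL TGF-beta after compound addition. %Activity was normalised to no-cell wells (complete cell-killing) and DMSO (no toxicity), and curves were fitted and classified.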
* hit, by the source's call; i = inactive; ? = inconclusive; · = no result given. Rows were chosen to be rich in hits. Some 19% of all compounds tested hit in one or more screens of this group. Unless noted, calls come from the whole dose curve; as a rule, active = well fitted curve in the direction sought with a large enough effect; inconclusive = small, poorly fitted or top-dose-only effect, or another doubt; inactive = no such curve, though single readings can be large; an effect the other way counts as inactive or inconclusive.

SMILES	IL-1B inflam inh	TDP1 cell noCPT	TGFb inhibitor	TDP1 cell CPT	S-ASM inh	HepG2 tox
O=C1NC(=S)S/C1=C\c1cccc([N+](=O)[O-])c1	22	13µM*	-11%	?	-4%	-20%
COc1ccc(N2CCN(Cc3nnc(-c4ccc5c(c4)OCO5)o3)CC2)cc1	·	?	88%	?	·	20%
Cc1cc(C)cc(-n2c(C)nc3cc(C(=O)NCc4ccccc4Cl)ccc32)c1	·	?	?	2%	·	-32%
Cc1nc2c3cc(Cl)ccc3n(CCN3CCOCC3)c2s1	-23	15µM*	5%	?	-4%	-1%
O=C(CCc1ccc(S(=O)(=O)N2CCOCC2)cc1)Nc1nccs1	18	-17%	3%	-16%	-1%	-4%
CCCCCCCCCC(=O)N[C@@H]1c2cc(OC)c(OC)cc2C[C@H]1O	0	16µM*	-9%	?	-9%	-12%
O=C(Nc1ccc2oc(-c3ccc4ccccc4c3)nc2c1)c1ccc(Cl)c(Cl)c1	·	?	?	?	·	-5%
CCOc1ccc(OCC)c(S(=O)(=O)N2CCCCC2C)c1 (stereo not given)	7	?	0%	23µM*	3%	-28%
CC(=O)Nc1cc(-c2cccc(C(=O)N(C)C)c2)cn2c(-c3ccc(F)cc3)cnc12	·	?	2%	?	·	-10%
COCCNC(=O)Nc1ccc2c(c1)N(C)C(=O)c1ccccc1S2	-2	-12%	1%	9%	-2%	-16%
Cc1[nH]c(C)c(S(=O)(=O)NCCc2ccccc2)c1C(=O)N1CCCCC1	-15	12%	3%	-23%	4%	-12%
COc1ccccc1CCC(=O)OCC(=O)Nc1cccc(S(=O)(=O)N2CCOCC2)c1	0	-17%	1%	9%	1%	1%
COc1cccc(C(=O)NC2CC(C)(C)Cc3c2cnn3-c2cccc(F)c2)c1OC (stereo not given)	i	18µM*	-26%	23µM*	4%	0%
CCN(CC)CCN(C(=O)c1ccc(S(=O)(=O)N(C)C2CCCCC2)cc1)c1nc2ccc(OC)cc2s1	-77*	-5%	3%	?	-2%	-10%
CCc1ccccc1S(=O)(=O)Cc1ccc(C(=O)NC2CCCC2)o1	-26	8%	4%	-21%	18%	-1%
CCCc1c(C(=O)N/N=C(\C)c2ccc3c(c2)OCO3)nnn1-c1nonc1N	7	3%	-5%	-8%	·	12%
O=C(c1ccc(N2CCCC2)c([N+](=O)[O-])c1)N1CCN(CCO)CC1	21	26%	-3%	0%	-2%	7.9µM*
COc1ccccc1CNC(=O)CSc1nc2nc(C)c(Cc3ccccc3C)c(C)n2n1	·	5.2µM*	-7%	15µM*	·	-27%
Cc1nc(N/N=C/c2ccccc2)nc(N(C)c2ccccc2)c1[N+](=O)[O-]	36	-10%	0%	-6%	-2%	-19%
CC(C)c1ccc2oc(-c3cccc(NC(=O)c4ccc5c(c4)OCCO5)c3)nc2c1	·	16µM*	-7%	?	·	-4%
CC(=O)Nc1ccccc1NC(=O)C/C(C)=N/NC(=O)c1cccnc1	24	-13%	-5%	-5%	2%	-4%
COc1cccc(/C=N/NC(=O)c2ccc(=O)[nH]n2)c1O	87	15µM*	-1%	23µM*	3%	7%
CCOc1ccccc1N=NC1C(=O)N(C(N)=S)N=C1C (stereo not given)	41	3.7µM*	-21%	16µM*	-3%	0%
C[C@@H]1Cn2cnc(C(=O)NCc3ccc(CNC(=O)OC(C)(C)C)cc3)c2C(=O)N1	-11	-23%	8%	-1%	·	-2%
CC12CN3CC(C)(CN(C1)C3c1cc(Br)ccc1O)C2=O (stereo not given)	-6	?	1%	3%	6%	-9%
SMILES	IL-1B inflam inh	TDP1 cell noCPT	TGFb inhibitor	TDP1 cell CPT	S-ASM inh	HepG2 tox
CCCC(=O)Nc1sc(Cc2ccccc2)c(C)c1C(N)=O	?	23µM*	1%	?	-1%	-10%
COc1ccc(-c2ccc(CN3C(CC(C)C)C(=O)N(Cc4cn(CC5CCCCC5)nn4)CCS3(=O)=O)cc2)cc1OC (stereo not given)	-11	21µM*	-6%	23µM*	·	-2%
CC(C)Oc1ccc(C(=O)/C(=C\c2cccs2)c2nc3ccccc3o2)cc1	-67*	?	-6%	?	-6%	4%
CCOC(=O)C1CCN(c2nc3ccccc3nc2C(C#N)C(=O)OC(C)COC)CC1 (stereo not given)	-2	18µM*	14%	21µM*	-12%	-22%
CCCCCCn1cc(CN2CC(N3CCN(Cc4cccc(C)c4)CC3)CS2(=O)=O)nn1 (stereo not given)	-12	23µM*	·	?	·	·
N#Cc1ccccc1NC(=O)C(=O)NCC(c1ccc2c(c1)OCO2)N1CCN(c2ccccc2)CC1 (stereo not given)	·	8.2µM*	7%	?	·	0%
COc1ccc(N(C)S(=O)(=O)c2ccc3c(c2)CCN3C(=O)C2CC2)c(OC)c1	6	18µM*	-1%	16µM*	2%	-21%
c1ccc(C2CC(c3ccccc3)n3c(nc4ccccc43)N2)cc1 (stereo not given)	60	15µM*	11%	16µM*	3%	17%
COc1cccc(Nc2ccc3cc(S(=O)(=O)N4CCC(C)CC4)ccc3n2)c1	·	15µM*	?	?	·	-30%
O=C(Nc1nccs1)C1CC(=O)N(c2ccccc2)C1 (stereo not given)	38	3%	21%	-6%	4%	-26%
C#CCOCCOCCOCCNc1nc(N2CCN(C(=O)CCCCCCCCCCNC(=O)[C@H](CCCCN)n3cc(CCO)nn3)CC2)nc(N2CCN(C(=O)CCCCCCCCCCNC(=O)[C@H](CCCCN)n3cc(CCCC(=O)O)nn3)CC2)n1	?	-4%	5%	-1%	3%	3%
Cc1ccc(C)c(N2CCN(C(=O)Cn3cnc4nc5c(cc4c3=O)CCCC5)CC2)c1	·	?	-9%	?	·	-3%
CC1(C)CC(=O)c2cnc(NC(=O)CSC(=S)N3CCCCC3)nc2C1	26	-15%	-1%	2%	8%	-17%
O=C(Cc1cccc(NC(=O)C2CCN(C(=O)C3CCCCC3)CC2)c1)Nc1cccc(C(=O)N2CCOCC2)c1	-7	-4%	-8%	-15%	11%	10%
OC[C@H]1O[C@@](CO)(O[C@H]2O[C@H](CO)[C@@H](O)[C@H](O)[C@H]2O)[C@@H](O)[C@@H]1O	·	0%	·	6%	·	·
COc1ccc(C2C=C(c3ccccc3)Nc3nc(NC(C)=O)nn32)cc1 (stereo not given)	·	?	0%	-27%	·	-18%
COc1cccc(C(=O)N2CCC[C@H]2C(=O)N2CCC[C@H]2C(=O)NCc2ccncc2)c1	30	-30%	·	-8%	·	·
